Laboratory results from PubChem BioAssay (NCATS).
Inconclusive results are not listed. The source made the active and inactive calls. The call rests on the fitted dose curve; in most records, active means well fitted curve in either direction with a large enough effect (not every such curve was filed as active); inconclusive means small, poorly fitted or top-dose-only effect, or another doubt; inactive means flat fitted curve, though single readings scatter.

Assay: AP1 Signaling Pathway (AID 357)
Conditions: ME-180 AP-1-bla reporter, EGF-induced, beta-lactamase ratio, 5 h; at 17.2 µM (top of the series) unless noted
Outline: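 ME-180 cells with beta-lactamase reporter under AP-1 response element, stimulated with EC50 EGF; compounds tested in titration series, 5 h at 37 °C. CCF4 substrate added 2.5 h at room temperature; 460/530 nm emission ratio gave %activity and AC50.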
On the % scale 0 is the no-effect control and ±100 the full control effect.

Activity change, negative = inhibition, inactive:
Cc1ccc(C(=O)/C=C/Nc2ccccn2)cc1 11%, CN1CCc2c(sc3c2C(=O)NC(c2ccco2)N3)C1 (centres undefined) -0.778%, Cc1cc(NCC2CCCO2)n2c(nc3ccccc32)c1C#N (centres undefined) -1.4%, CCOC(=O)NC1(C(F)(F)F)C(=O)NC(C)=C1C#N (centres undefined) 26.2%, CCCCOc1ccc(C(=O)NCC(=O)NCC(=O)OCC)cc1 -0.159%, CCOCCN(C(=O)COC)c1cccc(OC)c1 20.2%, COC(=O)CSc1nnc2n(-c3ccc(OC)cc3)c(=O)c3c4c(sc3n12)CCCCC4 -16%, N#C/C(=C\c1c(N2CCC(C(N)=O)CC2)nc2ccccn2c1=O)S(=O)(=O)c1ccccc1 -8.19%, Cn1c(=O)n(CCc2ccccc2)c(=O)c2c1ncn2Cc1ccccc1 -15.9%, Cc1ccc(/C=c2\sc3n(c2=O)CN(c2ccc(Br)cc2)CN=3)o1 25.9%, CCC(NC(=O)Nc1nccs1)(C(F)(F)F)C(F)(F)F -2.44%, CCOC(=O)c1c(CN2CCN(C)CC2)n(C)c2cc(Br)c(OC)cc12 5.82%, O=C1CCC(=O)N1CN(Cc1ccco1)CN1C(=O)CCC1=O 7.15%, CCN1C(=O)CC(N2CCN(c3ccc(OC)cc3)CC2)C1=O (centres undefined) 7.27%, C(=N\n1cnnc1)/c1cccc(Oc2ccccc2)c1 -3.86%, Cc1c(/C(O)=C2\C(=O)C(=O)N(CCN(C)C)C2c2cccs2)cnn1-c1ccccc1 (centres undefined) 6.26%, O=S(=O)(O)c1nc2ccccc2n1Cc1ccc(Cl)cc1Cl 18.6%, CC1(C)CC(=O)C(C2=NC(C)(C)Cc3ccccc32)=C(O)C1 2.44%, COC(=O)c1ccc(C(=O)OC)c(NC(=O)c2cc3ccccc3o2)c1 -4.57%, O=C(O)C1CC(=O)n2c(nc3ccccc32)S1 (centres undefined) -9.56%, CC(=O)Nc1cnc2ccccc2n1 2.26%, COc1cc(C(=O)NCC(=O)n2nc(C)cc2C)cc(OC)c1OC 0.479%, c1ccc(-n2ncc3c(N4CCCC4)ncnc32)cc1 -17.5%, Cc1cc(C)c(C#N)c(SCC(=O)NC2CC2)n1 5.34%

Assay: NFAT Signaling Pathway (AID 444);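 further: carbachol stimulus at about its EC50 of 1 µM final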
Conditions: Jurkat NFAT-bla M1, carbachol, beta-lactamase ratio, 5 h; at 17.2 µM (top of the series) unless noted
Outline: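 Read-out: CCF4 FRET ratio (460 nm/530 nm) after 1 h RT dye loading, used for %activity and AC50 from titration series. Cells: Jurkat NFAT-β-lactamase/M1 line, treated with compound plus 1 uM carbachol for 5 h, 37 °C.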

Activity change, negative = inhibition, inactive:
CCOC(=O)CSc1nc(N2CCOCC2)c2c(c1C#N)CC(C)(C)N(C)C2 -17.7%, CC1CN(c2oc(-c3cccs3)nc2C#N)CC(C)O1 (centres undefined) 5.83%, Cc1ccc(-c2ccccc2NC(=O)C2C3C=CC(C3)C2C(=O)O)o1 (centres undefined) -9.53%, Nc1ccc2oc(-c3ccccc3Cl)nc2c1 15.3%, CCN=C1SC(C(=O)Nc2ccc(Cl)c(Cl)c2)CC(=O)N1CC (centres undefined) 10.1%, CCCCCSc1nc(O)cc(=O)[nH]1 11.4%, COC(=O)c1ccc(C2/C(=C(\O)c3cccc(OC)c3)C(=O)C(=O)N2CCCN(C)C)cc1 (centres undefined) 3.34%, CCOC(=O)CNS(=O)(=O)c1cc(-c2nn(C)c(=O)c3ccccc23)ccc1C -12.6%, CCOC(=O)CSc1nc(-c2ccc3c(c2)OCO3)ccc1C#N 18.5%, COC(=O)C(C)Sc1nc2c(c(=O)n(C)c(=O)n2C)n1CCC(C)C (centres undefined) 7.85%, COC(=O)CC1SC(=O)NC1=O (centres undefined) 5.58%, COCCNC(=O)C(C#N)c1nc2ccccc2nc1N1CCN(Cc2ccc3c(c2)OCO3)CC1 (centres undefined) -26.8%, CCN(CC)CCN1C(=O)C(=O)/C(=C(/O)c2c(C)[nH]c(C(=O)OC)c2C)C1c1cccc(OC)c1 (centres undefined) 3.77%, c1ccc(-c2nc(NCC3CCCO3)c3ccccc3n2)nc1 (centres undefined) -27.7%, COc1ccccc1C(=O)Nc1cc(Cl)ccc1O -2.92%, COc1ccc2c(c1)nc(N)n2Cc1ccccc1 -9.42%, Cc1ccc(C(=O)/C=C/Nc2ccccn2)cc1 23.5%, CN1CCc2c(sc3c2C(=O)NC(c2ccco2)N3)C1 (centres undefined) -3.54%, Cc1cc(NCC2CCCO2)n2c(nc3ccccc32)c1C#N (centres undefined) -16.9%, CCOC(=O)NC1(C(F)(F)F)C(=O)NC(C)=C1C#N (centres undefined) -4.71%, CCCCOc1ccc(C(=O)NCC(=O)NCC(=O)OCC)cc1 -7.6%, CCOCCN(C(=O)COC)c1cccc(OC)c1 2.78%, COC(=O)CSc1nnc2n(-c3ccc(OC)cc3)c(=O)c3c4c(sc3n12)CCCCC4 -18.9%, N#C/C(=C\c1c(N2CCC(C(N)=O)CC2)nc2ccccn2c1=O)S(=O)(=O)c1ccccc1 29.6%, Cn1c(=O)n(CCc2ccccc2)c(=O)c2c1ncn2Cc1ccccc1 -7.53%, Cc1ccc(/C=c2\sc3n(c2=O)CN(c2ccc(Br)cc2)CN=3)o1 -11.3%, CCC(NC(=O)Nc1nccs1)(C(F)(F)F)C(F)(F)F -12.7%, CCOC(=O)c1c(CN2CCN(C)CC2)n(C)c2cc(Br)c(OC)cc12 20.5%, O=C1CCC(=O)N1CN(Cc1ccco1)CN1C(=O)CCC1=O 5.38%, CCN1C(=O)CC(N2CCN(c3ccc(OC)cc3)CC2)C1=O (centres undefined) 1.19%, C(=N\n1cnnc1)/c1cccc(Oc2ccccc2)c1 -2.39%, Cc1c(/C(O)=C2\C(=O)C(=O)N(CCN(C)C)C2c2cccs2)cnn1-c1ccccc1 (centres undefined) -10.6%, O=S(=O)(O)c1nc2ccccc2n1Cc1ccc(Cl)cc1Cl 7.47%, CC1(C)CC(=O)C(C2=NC(C)(C)Cc3ccccc32)=C(O)C1 2.48%, COC(=O)c1ccc(C(=O)OC)c(NC(=O)c2cc3ccccc3o2)c1 3.55%, O=C(O)C1CC(=O)n2c(nc3ccccc32)S1 (centres undefined) -10.4%, CC(=O)Nc1cnc2ccccc2n1 -13.5%, COc1cc(C(=O)NCC(=O)n2nc(C)cc2C)cc(OC)c1OC -4.87%, c1ccc(-n2ncc3c(N4CCCC4)ncnc32)cc1 14.9%, Cc1cc(C)c(C#N)c(SCC(=O)NC2CC2)n1 -3.32%
